Measured values taken from PubChem BioAssay (EPA / NIEHS).
Records with an inconclusive call do not appear. Active and inactive are the calls of the source. The calls were made as follows, unless noted: active = hit-call score of the fitted dose curve at least 0.9, where 1 is the maximum; inconclusive = response in the unintended direction; inactive = score below 0.9.

Columns and labels:
[1] = STM_H9_OrnithineISnorm_perc: Stemina devTOX quickPredict H9 human embryonic stem cell (hESC)-based Assay for Ornithine (ORN) Metabolite Biomarker, Normalized (AID 2283712; active = hit-call score of the fitted dose curve at least 0.9, where 1 is the maximum; inactive = score below 0.9;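 also: ornithine released into spent medium during last day measured by mass spectrometry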)
In short: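 Ornithine in spent medium from the last 24 h of a 72 h exposure, deproteinised and quantified by UPLC-HRMS against an isotope-labelled internal standard, expressed relative to 0.1% DMSO. Pluripotent H9 cells; compound refreshed every 24 h.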

[2] = STM_H9_CystineISnorm_perc: Stemina devTOX quickPredict H9 human embryonic stem cell (hESC)-based Assay for Cystine (CYSS) Metabolite Biomarker, Normalized (AID 2283713; active = hit-call score of the fitted dose curve at least 0.9, where 1 is the maximum; inactive = score below 0.9)
In short: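 Cystine in spent media from the last 24 h of a 72 h H9 hESC exposure (daily re-dosing), measured by UPLC-HRMS. Values normalized to isotopic internal standard, then to 0.1% DMSO; viability via CellTiter-Fluor.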

[3] = STM_H9_OrnCyssISnorm_ratio: Stemina devTOX quickPredict H9 human embryonic stem cell (hESC)-based Assay for Ornithine (ORN):Cystine (CYSS) Ratio (AID 2283714)
In short: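 H9 hESC, 72h, q24h re-dose; last-day media → acetonitrile deproteinization → UPLC-HRMS. ORN:CYSS ratio from isotope-normalized EIC areas, vs 0.1% DMSO; MTX references on each plate.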

[4] = Tanguay_ZF_120hpf_ActivityScore_legacy: (Legacy) Oregon State University Tanguay Lab 120 Hour Post-fertilization zebrafish Assay Score for Activity (AID 2283742);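 as to AC50: dechorionated Tropical 5D wild-type zebrafish embryos held singly per well; static exposure from 6 hpf until 120 hpf at 28 °C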
In short: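 In this whole-embryo screen, dechorionated zebrafish were exposed from 6 hpf until 120 hpf at 28C under a 0.64% DMSO vehicle. Developmental malformations and death were recorded by brightfield microscopy as binary endpoints.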

[5] = read-out: HMG-CoA synthase (HMGCS2), HMGCS2 (gene 3158); experiment: CLD_HMGCS2_48hr: CellzDirect (CLD) Gene Expression Assay for HMG-CoA synthase (HMGCS2) at 48 hours (AID 2283711)
In short: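 mRNA induction read by qNPA chemiluminescence, 48 h after dosing. Cultured primary human liver cells (two donor preparations) received fresh compound daily over two days against 0.2% DMSO vehicle; morphology-based cytotoxicity noted alongside.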

[6] = biological target: Luciferin 4-monooxygenase (Photinus pyralis) (UniProt P08659); experiment: CCTE_Simmons_QuantiLum_inhib_2: CCTE's Firefly Luciferase Inhibition Assay, Simmons Lab (AID 2283767);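 as to AC50: potency for inhibitors that lower luciferase luminescence relative to DMSO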
In short: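 Eight test concentrations, 5 nM up to 87.5 uM final, preincubated 30min at 37C in the dark with purified luciferase (0.5% DMSO final). Detection reagent (150uM D-luciferin, 147uM dATP, 75uM CoA, pH 7.8) injected per well before kinetic luminescence read; three replicates.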

[7] = CEETOX_H295R_MTT_cell_viability: Viability Assessment in the CeeTox HT-H295R MTT Assay (AID 2283718; active = hit-call score of the fitted dose curve at least 0.9, where 1 is the maximum; inactive = score below 0.9)
In short: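 H295R cells prestimulated 48 h with 10 uM forskolin, then exposed 48 h to test chemical (0.1% DMSO final). Viability by MTT (0.5 mg/ml, 4 h, 37 C), absorbance 570/650 nm; percent change versus DMSO, bidirectional fit.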

[8] = biological target: zebrafish Estrogen Receptor (ESR1), esr1 (gene 259252) (UniProt P57717); experiment: ATG_zfER1_XSP1: Attagene TRANS-FACTORIAL Multi-Species (XSP1) HepG2 Assay for zebrafish Estrogen Receptor (ESR1) (AID 2283772)
In short: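 HepG2 cells were transiently transfected with multiplexed GAL4-UAS reporter units driven by chimeric NR-GAL4 proteins, dosed for 24 h with 3 nM 6-alpha-fluorotestosterone present, and reporter mRNA quantified by RT-PCR and capillary electrophoresis versus DMSO.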

[9] = tested on: zebrafish Estrogen Receptor (ESR2B), gene 317733; experiment: ATG_zfER2b_XSP1: Attagene TRANS-FACTORIAL Multi-Species (XSP1) HepG2 Assay for zebrafish Estrogen Receptor (ESR2B) (AID 2283773)
In short: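 Human hepatoma HepG2, transiently transfected with multi-reporter units; exogenous zebrafish ESR2B-Gal4 activity measured. Exposure 24 h alongside 3 nM 6-alpha-fluorotestosterone to partly stimulate AR.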

[10] = tested on: frog Estrogen Receptor (ESR2), gene 100174814; experiment: ATG_frER2_XSP1: Attagene TRANS-FACTORIAL Multi-Species (XSP1) HepG2 Assay for frog Estrogen Receptor (ESR2) (AID 2283774)
In short: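 Multiplexed TRANS-format reporter assay in human hepatoma HepG2: chimeric nuclear receptor-Gal4 activity reported as mRNA induction at 24 h, detected by fluorescent RT-PCR products on capillary electrophoresis and fitted upward from DMSO baseline.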

[11] = tested on: chicken Androgen Receptor (AR), gene 422165; experiment: ATG_chAR_XSP1: Attagene TRANS-FACTORIAL Multi-Species (XSP1) HepG2 Assay for chicken Androgen Receptor (AR) (AID 2283768)
In short: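 Reporter mRNA read by RT-PCR with fluorescent labelling and capillary electrophoresis 24 h after chemical dosing of transiently transfected HepG2 cells. Chicken AR-Gal4 chimera, partially stimulated with 3 nM 6-alpha-fluorotestosterone; activity fitted upward relative to DMSO.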

Chain of Luciferin 4-monooxygenase (Photinus pyralis) (P08659 whole entry, looked up): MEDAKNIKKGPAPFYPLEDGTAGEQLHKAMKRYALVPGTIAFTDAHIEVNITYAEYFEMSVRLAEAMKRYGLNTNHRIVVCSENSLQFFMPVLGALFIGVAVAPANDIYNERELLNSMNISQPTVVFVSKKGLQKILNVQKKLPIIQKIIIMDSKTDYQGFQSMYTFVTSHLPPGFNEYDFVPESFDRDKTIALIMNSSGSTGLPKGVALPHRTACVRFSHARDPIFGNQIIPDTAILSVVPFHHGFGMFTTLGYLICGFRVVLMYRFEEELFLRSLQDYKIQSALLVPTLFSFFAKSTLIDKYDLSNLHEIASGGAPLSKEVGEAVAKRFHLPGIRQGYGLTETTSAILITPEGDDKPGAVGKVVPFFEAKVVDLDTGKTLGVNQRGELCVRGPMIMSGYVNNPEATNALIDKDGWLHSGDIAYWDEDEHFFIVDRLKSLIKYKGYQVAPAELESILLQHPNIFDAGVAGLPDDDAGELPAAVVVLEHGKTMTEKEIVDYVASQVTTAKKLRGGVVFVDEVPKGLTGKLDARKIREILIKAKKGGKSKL
Chain of zebrafish Estrogen Receptor (ESR1), esr1 (gene 259252) (P57717 whole entry, looked up, the tested form may be a part): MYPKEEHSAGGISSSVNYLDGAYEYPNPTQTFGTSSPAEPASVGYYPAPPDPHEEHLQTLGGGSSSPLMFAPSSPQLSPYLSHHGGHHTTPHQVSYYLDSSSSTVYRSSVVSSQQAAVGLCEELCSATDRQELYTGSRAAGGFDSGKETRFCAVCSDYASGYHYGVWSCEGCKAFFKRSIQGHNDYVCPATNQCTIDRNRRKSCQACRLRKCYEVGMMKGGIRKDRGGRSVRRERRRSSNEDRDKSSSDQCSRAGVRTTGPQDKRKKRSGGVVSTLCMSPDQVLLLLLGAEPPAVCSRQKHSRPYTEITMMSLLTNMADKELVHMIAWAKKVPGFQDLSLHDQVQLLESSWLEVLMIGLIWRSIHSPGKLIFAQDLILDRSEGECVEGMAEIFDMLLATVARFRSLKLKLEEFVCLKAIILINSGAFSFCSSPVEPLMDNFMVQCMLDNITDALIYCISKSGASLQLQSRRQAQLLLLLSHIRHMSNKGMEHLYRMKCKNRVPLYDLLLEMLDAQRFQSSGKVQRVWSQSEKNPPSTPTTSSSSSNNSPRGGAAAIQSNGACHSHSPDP

## CCCCC(O)(Cn1cncn1)c1ccc(Cl)cc1Cl (centres undefined)
[1]
  AC50: 85.1 µM (active)
[2]
  AC50: 78.9 µM (active)
[3]
  AC50: 76.5 µM (active)
[4]
  outcome: inactive

## O=P(O)(O)CCCl
[5]
  AC50: 0.000456 µM (active)
[4]
  outcome: inactive
[6]
  outcome: inactive

## CCN(CC)C(=O)C(C)Oc1cccc2ccccc12 (centres undefined)
[1]
  AC50: 50 µM (active)
[2]
  AC50: 5.52 µM (active)
[3]
  AC50: 6.66 µM (active)
[7]
  outcome: inactive
[4]
  outcome: inactive
[6]
  AC50: 0.000739 µM (active)
[8]
  outcome: inactive
[9]
  AC50: 27.1 µM (active)
[10]
  AC50: 27.4 µM (active)

## CC1(C)C(C=C(Cl)Cl)C1C(=O)OC(C#N)c1cccc(Oc2ccccc2)c1 (centres undefined)
[1]
  outcome: inactive
[2]
  outcome: inactive
[3]
  outcome: inactive
[7]
  outcome: inactive
[4]
  AC50: 1.14 µM (active)
[11]
  outcome: inactive
[8]
  outcome: inactive
[9]
  AC50: 72.5 µM (active)
[10]
  AC50: 27.3 µM (active)

## O=C(Nc1ccccc1-c1ccc(Cl)cc1)c1cccnc1Cl
[1]
  AC50: 50 µM (active)
[2]
  outcome: inactive
[3]
  AC50: 72.1 µM (active)
[7]
  outcome: inactive
[4]
  outcome: inactive

## O=C(O)c1c(Cl)ccc2cc(Cl)cnc12
[5]
  outcome: inactive
[4]
  outcome: inactive

## CNC(=O)Oc1cccc2ccccc12
[1]
  outcome: inactive
[2]
  AC50: 2.87 µM (active)
[3]
  AC50: 2.71 µM (active)
[7]
  outcome: inactive
[4]
  outcome: inactive

## CCCC(=NOCC)C1=C(O)CC(CC(C)SCC)CC1=O (centres undefined)
[5]
  outcome: inactive
[7]
  outcome: inactive
[4]
  outcome: inactive

## CC(C)(C)C(=O)C(Oc1ccc(Cl)cc1)n1cncn1 (centres undefined)
[1]
  outcome: inactive
[2]
  AC50: 34.3 µM (active)
[3]
  AC50: 71.8 µM (active)
[7]
  outcome: inactive
[4]
  AC50: 33.6 µM (active)

## Nc1c(Cl)c(F)nc(OCC(=O)O)c1Cl
[5]
  outcome: inactive
[4]
  outcome: inactive

## CC1(C)CON(Cc2ccccc2Cl)C1=O
[1]
  outcome: inactive
[2]
  AC50: 72.5 µM (active)
[3]
  AC50: 68.8 µM (active)
[7]
  outcome: inactive
[4]
  outcome: inactive

## Cc1cc(C)nc(Nc2ccccc2)n1
[5]
  outcome: inactive
[1]
  outcome: inactive
[2]
  AC50: 7.74 µM (active)
[4]
  outcome: inactive

## CCOP(=O)(OCC)Oc1nc(Cl)c(Cl)cc1Cl
[5]
  outcome: inactive
[4]
  AC50: 1.15 µM (active)
[6]
  outcome: inactive

## CCCN(CC)CC1COC2(CCC(C(C)(C)C)CC2)O1 (centres undefined)
[5]
  outcome: inactive
[1]
  outcome: inactive
[2]
  AC50: 1.03 µM (active)
[3]
  AC50: 1.3 µM (active)
[7]
  outcome: inactive
[4]
  outcome: inactive

## CS(=O)(=O)c1cc(C(F)(F)F)ccc1C(=O)c1cnoc1C1CC1
[5]
  outcome: inactive
[1]
  AC50: 0.0772 µM (active)
[2]
  outcome: inactive
[4]
  outcome: inactive
